Screening data from PubChem.
JMJD2A Tudor = blocks the human JMJD2A Tudor domain | AlphaScreen JMJD2A-Tudor / H3K4me3 peptide binding | Potency, µM (highest dose often 114 µM), inactives show top-dose activity change, negative = inhibition, usual class: inhibitors | 390,000 compounds, 4.4% hits | O75164; also: % is scaled to controls: 0 for no effect and ±100 for the full control effect; nearly all actives have a fitted effect of over 50% in size
Sfp inh = Sfp phosphopantetheinyl transferase inhibition. Q9F4F7. Biochemical Sfp PPTase activity, qHTS. Potency, µM, inactives show largest response in the series, negative = inhibition, actives largely listed as inhibitors. 310,000 compounds, 3.5% hits. AID 1490;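 also: the enzyme is Sfp with the accession as filed and its product quenches rhodamine fluorescence; 0% = enzyme reaction without inhibitor and -100% = no enzyme wells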
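Fluorescence-quenching assay with 15 nM Sfp, 5 uM rhodamine-CoA and 12.5 uM BHQ-2-labelled ybbR peptide in pH 7.6 Hepes/MgCl2 buffer. Enzyme was pre-incubated with compound for 15 min at room temperature. Rate was taken from the 30-min fluorescence change (525/598 nm).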
G9a block = G9a (human) methyltransferase inhibition; Q96KQ7; Potency, µM (series often up to 102 µM), inactives show top-dose activity, negative = inhibition, usual class: inhibitors; 350,000 compounds, 8.8% hits; G9a H3K9 monomethylation, AlphaScreen, 2 h; also: % is scaled to controls: 0 for no effect and ±100 for the full control effect; nearly all actives have a fitted effect of over 75% in size
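Using a bead-based AlphaScreen, monomethylated H3K9 product from 2 h room-temperature reactions (G9a 20 nM, peptide 500 nM, SAM 20 uM) was detected with 0.5 ug/mL rabbit anti-H3K9me1 antibody.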
BAZ2B block = inhibitors of human BAZ2B bromodomain | AlphaScreen BAZ2B-H3K14Ac peptide displacement | AID 504333 | 360,000 compounds, 4.4% hits | Q9UIF8 | Potency, µM (series often up to 114 µM), inactives show at the highest dose activity change, negative = inhibition, hits mostly inhibitors; also: % is scaled to controls: 0 for no effect and ±100 for the full control effect; nearly all actives have a fitted effect of over 60% in size
Target sequence (Q9UIF8 whole entry, looked up): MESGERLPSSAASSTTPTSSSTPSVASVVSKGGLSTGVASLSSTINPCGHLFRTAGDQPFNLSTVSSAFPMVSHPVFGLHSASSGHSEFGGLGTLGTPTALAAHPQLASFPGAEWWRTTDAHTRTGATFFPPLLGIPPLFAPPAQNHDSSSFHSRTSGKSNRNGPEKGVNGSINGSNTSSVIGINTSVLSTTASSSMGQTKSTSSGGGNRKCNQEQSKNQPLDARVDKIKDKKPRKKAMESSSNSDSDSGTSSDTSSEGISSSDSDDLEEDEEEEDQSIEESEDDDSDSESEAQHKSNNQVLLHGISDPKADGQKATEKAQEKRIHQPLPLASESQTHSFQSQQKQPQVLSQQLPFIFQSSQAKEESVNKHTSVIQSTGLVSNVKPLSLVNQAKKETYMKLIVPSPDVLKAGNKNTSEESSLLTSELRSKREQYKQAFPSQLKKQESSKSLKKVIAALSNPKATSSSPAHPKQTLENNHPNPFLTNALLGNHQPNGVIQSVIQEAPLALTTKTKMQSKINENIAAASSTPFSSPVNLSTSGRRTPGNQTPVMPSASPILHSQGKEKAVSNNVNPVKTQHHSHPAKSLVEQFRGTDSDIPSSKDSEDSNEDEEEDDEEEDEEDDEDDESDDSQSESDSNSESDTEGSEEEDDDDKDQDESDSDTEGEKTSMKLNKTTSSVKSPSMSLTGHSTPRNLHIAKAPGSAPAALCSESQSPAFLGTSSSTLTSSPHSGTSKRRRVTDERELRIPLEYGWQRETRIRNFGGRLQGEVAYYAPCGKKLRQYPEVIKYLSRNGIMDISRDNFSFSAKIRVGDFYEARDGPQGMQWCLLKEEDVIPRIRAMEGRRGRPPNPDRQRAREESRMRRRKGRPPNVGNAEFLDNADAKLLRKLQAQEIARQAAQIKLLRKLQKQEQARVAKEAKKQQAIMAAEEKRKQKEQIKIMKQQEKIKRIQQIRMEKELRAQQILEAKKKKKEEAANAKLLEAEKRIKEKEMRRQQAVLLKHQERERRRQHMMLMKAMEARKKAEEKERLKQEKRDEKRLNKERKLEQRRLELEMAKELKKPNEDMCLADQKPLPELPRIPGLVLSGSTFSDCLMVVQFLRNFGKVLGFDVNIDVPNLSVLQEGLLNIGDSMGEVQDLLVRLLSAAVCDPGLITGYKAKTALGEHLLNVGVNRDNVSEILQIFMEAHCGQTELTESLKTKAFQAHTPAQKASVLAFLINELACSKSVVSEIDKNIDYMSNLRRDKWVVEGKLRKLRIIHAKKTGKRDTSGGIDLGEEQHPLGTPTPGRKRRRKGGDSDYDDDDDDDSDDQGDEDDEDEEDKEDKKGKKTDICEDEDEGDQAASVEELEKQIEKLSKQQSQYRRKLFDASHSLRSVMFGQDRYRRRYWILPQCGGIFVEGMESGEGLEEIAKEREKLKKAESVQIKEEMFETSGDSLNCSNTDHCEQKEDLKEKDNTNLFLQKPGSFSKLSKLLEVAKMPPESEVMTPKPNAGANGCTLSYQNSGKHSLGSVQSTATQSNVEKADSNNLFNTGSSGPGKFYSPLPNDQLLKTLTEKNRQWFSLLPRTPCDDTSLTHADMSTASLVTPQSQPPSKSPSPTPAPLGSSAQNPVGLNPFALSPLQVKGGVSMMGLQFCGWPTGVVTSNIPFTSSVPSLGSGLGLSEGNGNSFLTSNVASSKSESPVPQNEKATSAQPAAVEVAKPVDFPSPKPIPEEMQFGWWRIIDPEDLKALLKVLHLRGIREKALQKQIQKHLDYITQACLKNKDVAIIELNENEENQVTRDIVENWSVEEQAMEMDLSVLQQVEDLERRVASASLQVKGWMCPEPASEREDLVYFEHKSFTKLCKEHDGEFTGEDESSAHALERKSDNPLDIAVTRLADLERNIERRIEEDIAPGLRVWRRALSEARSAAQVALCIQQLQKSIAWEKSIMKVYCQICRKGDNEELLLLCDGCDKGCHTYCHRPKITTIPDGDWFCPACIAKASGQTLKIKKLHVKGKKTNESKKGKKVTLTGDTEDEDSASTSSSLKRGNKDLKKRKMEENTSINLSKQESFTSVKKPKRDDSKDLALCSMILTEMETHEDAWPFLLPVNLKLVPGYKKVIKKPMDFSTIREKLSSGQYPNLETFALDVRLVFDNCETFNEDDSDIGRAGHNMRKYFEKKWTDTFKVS
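Protein-peptide AlphaScreen: BAZ2B 50 nM, b-H3K14Ac 50 nM, 1x PBS pH 7.4 + 0.01% Tween-20. Preincubation 30 min RT; cpd 30 min RT (top 110 uM); beads 20 min RT, light-protected.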
HP1b chromo inh = blocks HP1-beta chromodomain binding to methylated histone tails | 390,000 compounds, 0.56% hits | Potency, µM (series often up to 114 µM), inactives show at the highest dose activity change, negative = inhibition, actives largely listed as inhibitors | P83916 | AlphaScreen HP1-beta / biotin-H3K9me3 peptide binding; also: nearly all actives have a fitted effect of over 70% in size
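HP1-beta protein (50 nM final) preincubated 30 min at room temperature with biotinylated H3(1-18)K9me3 peptide (50 nM) in PBS pH 7.4, 0.01% Tween-20, then compound added for 30 min. AlphaScreen streptavidin donor/nickel chelate acceptor beads (10 ug/mL final), 30 min dark, luminescence read.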
Starred values were filed as active, the others as inactive; ? = inconclusive; . = no result given; ! = not confirmed by another sample; [ ] = remark or other dose. Compounds with a hit are over-represented: about 12% of the library has one in this group of screens. Calls follow the shape of the dose curve; as a rule, active = well fitted curve in the direction sought with a large enough effect; inconclusive = small, poorly fitted or top-dose-only effect, or another doubt; inactive = no such curve, though single readings can be large; an effect the other way counts as inactive or inconclusive. Potency is read from the fitted curve at half-maximal effect.

SMILES | JMJD2A Tudor | Sfp inh | G9a block | BAZ2B block | HP1b chromo inh
CN1C(=O)c2ccc(C(=O)NCc3ccco3)cc2C1=O | -12.4% | 12.2% | 22.6% | -39.0% | 19.4%
N#Cc1c2ccc([N+](=O)[O-])cc2[n+]([O-])n1-c1ccccc1 | . | . | -7.4%[2.33 µM] | 4.0% | .
O=C(NNC(=O)c1cccs1)Nc1cccc(Cl)c1 | -7.5% | -4.0% | 16.5%[0.0925 µM] | 11.9% | 37.7%
C(=N\N1CCN(C2c3ccccc3-c3ccccc32)CC1)/c1cccnc1 | 56.2µM* | ? | 40.4%[0.501 µM] | 39.8µM* | ?
O=C1CC[C@H](C(=O)O)N1 | . | 9.7% | 19.5%[59 µM] | . | .
CCC(=O)N1CCc2cc(Br)cc(S(=O)(=O)NCc3ccco3)c21 | -14.9% | -6.4% | 44.7µM* | -5.4% | 16.5%
Cc1cccc(N2CCN(CCCNC(=O)c3sc4ncccc4c3-n3cccc3)CC2C)c1 (stereo unspecified) | ? | . | ? | ? | -0.2%[57 µM]
COc1cccc(N2C(=O)CC(N3CCN(CCN=CC4=C(O)CC(C)(C)CC4=O)CC3)C2=O)c1 (stereo unspecified) | -14.0% | 8.0% | -5.7% | -4.2% | 34.6%
COC(=O)c1ccccc1C(=O)c1ccc(OCCN2CCCCC2)cc1 | . | 5.0% | -43.1%[12.7 µM] | . | .
NC(=O)C1CCN(c2nc(-c3cccc(N)c3)cs2)CC1 | -17.9% | . | ? | ? | 18.9%
COc1ccc(-c2nnc(SCC(=O)Nc3cc(C)on3)n2N)cc1OC | -17.1% | 7.1% | 50.1µM* | -4.8% | 36.6%
CCn1c(SCc2ccccc2)nnc1-c1cccnc1 | 5.8% | 1.6% | 9.3% | -22.2% | 25.9%
COc1ccc(/C(O)=C/C(=O)C(=O)Nc2c(C)n(C)n(-c3ccccc3)c2=O)cc1 | 22.4µM* | 3.4% | ? | ? | 8.5%
O=C1/C(=C\c2cccnc2)SC(=S)N1c1ccc(F)cc1 | -31.9% | 16.8% | 13.3% | 4.9% | 17.6%
COc1ccc(N2CCn3c2nc2c3c(=O)n(CCc3ccccc3)c(=O)n2C)cc1 | . | 5.6% | 6.8% | -1.2% | .
CCOC(=O)CC(=O)Nc1ccc(Br)cc1C(=O)O | 56.2µM* | 2.1% | ? | 11.1% | -0.3%
O=C(CCCCCBr)N1CCC(CC2CC(c3cccc(Br)c3)=NO2)(C(=O)NCC2CCCCC2)CC1 (stereo unspecified) | ? | -9.9% | 50.1µM* | -24.8%[57.1 µM] | 12.8%
CC(=O)c1ccc(NC(=O)C2CC(=O)N(C(C)C)C2)cc1 (stereo unspecified) | -3.4% | 18.9% | 21.9%[59 µM] | -4.1% | 16.4%
COC(=O)c1c(C)[nH]c(C=Nc2ccc(OC)cc2)c1C | -32.4% | 7.3% | -43.9% | -28.6% | 2.9%
COc1ccc(OC)c(CNc2nc3ccccc3n2CCN2CCCCC2)c1 | ? | 79.4µM* | ? | -38.9% | -7.3%
O=C1CC(N2CCN(S(=O)(=O)c3ccccc3F)CC2)C(=O)N1c1ccccc1F (stereo unspecified) | 15.8µM* | . | . | . | ?
CC(=O)c1ccc(NC(=O)CCn2cccn2)cc1 | -9.7% | . | 3.6%[59 µM] | -0.8% | 1.4%
Cn1ccnc1SCC(=O)c1ccc(Br)cc1 | ? | -15.6% | 50.1µM* | ? | -13.6%
CCCCNC(=O)c1cccc(S(=O)(=O)N2CC3(C)CC2CC(C)(C)C3)c1 (stereo unspecified) | -0.3% | . | 11.0%[12.7 µM] | 10.5% | 52.7%
Cc1ccsc1/C=N/N1CCN(c2ccccn2)CC1 | 63.1µM* | 14.5% | 50.1µM* | 39.8µM* | -34.7%
SMILES | JMJD2A Tudor | Sfp inh | G9a block | BAZ2B block | HP1b chromo inh
O=C(O)[C@@H]1C[C@@H](C(=O)O)N1 | . | ? | 23.8µM*! | . | .
O=C(NNC(=S)Nc1ccc(Cl)cc1)c1cccs1 | -27.4% | 14.7% | 25.1µM* | -3.8% | 16.5%
CCc1cc(C(=O)OC)c(NC(=O)CN2CCN(C(=O)c3ccco3)CC2)s1 | 8.8% | -3.2% | . | -13.6% | 43.5%
COCCNc1nc2nonc2nc1N1C[C@H]2CC[C@H]1C2 | 7.2% | -0.5% | 79.4µM* | 3.9% | 36.9%
CCCOc1ccc(/C(O)=C2/C(=O)C(=O)N(CCN(C)C)C2c2ccc(O)c(OC)c2)cc1 (stereo unspecified) | -29.4% | 7.9% | 44.7µM* | 9.2% | 49.6%
CN1Cc2cccc3c2C(Cc2ccccc2S3)C1 (stereo unspecified) | 10µM* | -7.2% | ? | -7.6% | 22.4%
NC(=S)NN=C1c2cc(OCCN3CCOCC3)ccc2-c2ccc(OCCN3CCOCC3)cc21 | ? | -6.7% | 31.6µM* | 39.8µM* | ?
COC(=O)c1c[nH]n2c(=O)cc(CCl)nc12 | 79.4µM* | -0.4% | 18.9%[59 µM] | ? | 24.4%
CCC(C(=O)NC1CCCCC1)n1c2ccccc2c2nc(=O)cc(C)n21 (stereo unspecified) | 0.0% | 1.1% | . | -11.0% | 43.9%
COc1ccc(CNC(=O)C[C@H]2C(=O)N(CCc3ccccc3)C[C@@H]2Cc2ccccc2)cc1 | -20.7% | 13.0% | -7.1% | -6.6% | 37.3%
CC(=O)Nc1ccn(C2OC(C(COC(C)=O)NC(=O)C(C)NC(=O)OC(C)(C)C)C(OC(C)=O)C2OC(C)=O)c(=O)n1 (stereo unspecified) | -14.5% | 4.0% | . | . | 19.8%
O=C(c1cccc(F)c1)N1CCCC(C(=O)N2CCCCCC2)C1 (stereo unspecified) | -2.7% | 9.1% | 77.7% | 6.5% | 36.2%
COc1ccc(-c2c([C@H]3[C@@H]4C=CCC[C@@]4(C)C(=O)N3Cc3ccccc3)ccc3ccccc23)cc1OC | -35.5% | -4.8% | 5.6%[59 µM] | -27.9% | 13.9%
COc1cccc(N2CCN(c3ncnc4c3c(-c3ccccc3)cn4-c3ccc(C)cc3)CC2)c1 | -14.7% | . | 4.0%[59 µM] | -4.3% | 16.7%
Cc1ccc(C#CC[N+]2(CC#Cc3ccc(C)cc3)CCCCC2)cc1 | -23.4% | -7.9% | 89.1µM* | 3.5% | 22.5%
CCCOc1ccc(C2C(C(=O)c3ccc(C)o3)=C(O)C(=O)N2CCN2CCOCC2)cc1OC (stereo unspecified) | 22.4µM* | -22.2% | ? | 3.5% | 14.5%
NNC(=O)c1sc2cc(C(F)(F)F)cnc2c1-c1ccccn1 | -9.0%[11.4 µM] | -14.0% | 5.62µM* | ? | 32.3%
COC(=O)c1cc(=O)n(-c2ccc(F)cc2)c(=Nc2ccc(F)cc2)s1 | ? | 3.5% | 39.8µM* | ? | -14.3%
COC(=O)C1C(C)OC(=O)NC1c1ccccc1 (stereo unspecified) | . | 8.6% | . | . | .
Cc1cccc(C)c1N1C(=O)CC(N2CCN(S(=O)(=O)c3ccccc3F)CC2)C1=O (stereo unspecified) | -17.3% | . | . | . | 30.8%
Cc1ccc(CNC(=O)CCC2CCCN(C(=O)c3ccc4c(c3)OCO4)C2)o1 (stereo unspecified) | -7.4% | 28.2µM* | 50.1µM* | -14.5% | 10.5%[57 µM]
O=C1C2=C(Nc3ccccc3SC2c2ccccc2C(F)(F)F)c2ccccc21 (stereo unspecified) | 22.4µM* | . | 11.2µM* | ? | ?
